The target in assay [1] is Fibroblast growth factor receptor 4 (Homo sapiens) (UniProt P22455). The following applies: at 1 µM.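 Note: reported figure is the averaged percent inhibition of FGFR4, from the GSK PKIS kinase screening panel.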
The target of assay [2] is Tyrosine-protein kinase Fgr (Homo sapiens) (UniProt P09769). Particulars: at 0.1 µM.
The target is the same in assay [3]. Particulars: at 1 µM.
The target in assay [4] is Vascular endothelial growth factor receptor 1 (Homo sapiens) (UniProt P17948). Particulars: at 0.1 µM.
For assay [5] the target is unchanged. Particulars: at 1 µM.
For assay [6], the target named is Receptor-type tyrosine-protein kinase FLT3 (Homo sapiens) (UniProt P36888). The following applies: at 0.1 µM.
Assay [7] shares this target. The following applies: at 1 µM.
Assay [8] deals with Non-receptor tyrosine-protein kinase TYK2 (Homo sapiens) (UniProt P29597). Particulars: at 1 µM.
Chain of Non-receptor tyrosine-protein kinase TYK2 (Homo sapiens) (P29597 whole entry): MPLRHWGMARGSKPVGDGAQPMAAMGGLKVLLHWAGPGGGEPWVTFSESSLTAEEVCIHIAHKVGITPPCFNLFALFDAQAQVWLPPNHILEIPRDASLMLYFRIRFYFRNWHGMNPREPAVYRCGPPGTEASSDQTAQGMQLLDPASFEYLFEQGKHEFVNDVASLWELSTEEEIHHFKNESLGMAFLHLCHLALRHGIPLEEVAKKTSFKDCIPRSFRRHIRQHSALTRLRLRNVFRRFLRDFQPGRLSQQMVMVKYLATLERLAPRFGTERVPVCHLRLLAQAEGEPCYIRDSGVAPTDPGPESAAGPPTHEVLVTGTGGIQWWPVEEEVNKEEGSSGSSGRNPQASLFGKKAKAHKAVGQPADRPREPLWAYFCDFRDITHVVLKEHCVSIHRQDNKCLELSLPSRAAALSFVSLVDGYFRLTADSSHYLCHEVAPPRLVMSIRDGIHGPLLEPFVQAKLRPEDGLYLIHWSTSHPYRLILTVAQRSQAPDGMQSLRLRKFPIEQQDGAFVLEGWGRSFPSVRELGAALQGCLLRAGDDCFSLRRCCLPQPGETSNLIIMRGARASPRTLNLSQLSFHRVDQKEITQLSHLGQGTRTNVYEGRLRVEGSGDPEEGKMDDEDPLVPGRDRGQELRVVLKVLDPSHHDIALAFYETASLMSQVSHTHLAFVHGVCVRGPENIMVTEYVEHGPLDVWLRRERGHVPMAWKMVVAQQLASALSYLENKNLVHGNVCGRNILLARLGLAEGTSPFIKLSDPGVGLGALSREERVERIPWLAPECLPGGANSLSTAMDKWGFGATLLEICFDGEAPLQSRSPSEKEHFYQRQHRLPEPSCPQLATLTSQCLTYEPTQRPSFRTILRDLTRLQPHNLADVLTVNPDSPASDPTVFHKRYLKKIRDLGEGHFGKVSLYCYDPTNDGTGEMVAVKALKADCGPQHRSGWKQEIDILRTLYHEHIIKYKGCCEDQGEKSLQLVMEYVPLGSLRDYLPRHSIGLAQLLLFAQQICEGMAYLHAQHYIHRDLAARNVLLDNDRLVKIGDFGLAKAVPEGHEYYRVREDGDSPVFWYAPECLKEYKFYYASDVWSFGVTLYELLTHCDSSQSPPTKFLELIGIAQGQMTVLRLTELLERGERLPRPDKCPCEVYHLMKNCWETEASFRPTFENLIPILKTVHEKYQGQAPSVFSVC
The target in assay [9] is T1, Tyrosine-protein kinase receptor TYRO3 (Homo sapiens) (UniProt Q06418).
T1 sequence (whole entry): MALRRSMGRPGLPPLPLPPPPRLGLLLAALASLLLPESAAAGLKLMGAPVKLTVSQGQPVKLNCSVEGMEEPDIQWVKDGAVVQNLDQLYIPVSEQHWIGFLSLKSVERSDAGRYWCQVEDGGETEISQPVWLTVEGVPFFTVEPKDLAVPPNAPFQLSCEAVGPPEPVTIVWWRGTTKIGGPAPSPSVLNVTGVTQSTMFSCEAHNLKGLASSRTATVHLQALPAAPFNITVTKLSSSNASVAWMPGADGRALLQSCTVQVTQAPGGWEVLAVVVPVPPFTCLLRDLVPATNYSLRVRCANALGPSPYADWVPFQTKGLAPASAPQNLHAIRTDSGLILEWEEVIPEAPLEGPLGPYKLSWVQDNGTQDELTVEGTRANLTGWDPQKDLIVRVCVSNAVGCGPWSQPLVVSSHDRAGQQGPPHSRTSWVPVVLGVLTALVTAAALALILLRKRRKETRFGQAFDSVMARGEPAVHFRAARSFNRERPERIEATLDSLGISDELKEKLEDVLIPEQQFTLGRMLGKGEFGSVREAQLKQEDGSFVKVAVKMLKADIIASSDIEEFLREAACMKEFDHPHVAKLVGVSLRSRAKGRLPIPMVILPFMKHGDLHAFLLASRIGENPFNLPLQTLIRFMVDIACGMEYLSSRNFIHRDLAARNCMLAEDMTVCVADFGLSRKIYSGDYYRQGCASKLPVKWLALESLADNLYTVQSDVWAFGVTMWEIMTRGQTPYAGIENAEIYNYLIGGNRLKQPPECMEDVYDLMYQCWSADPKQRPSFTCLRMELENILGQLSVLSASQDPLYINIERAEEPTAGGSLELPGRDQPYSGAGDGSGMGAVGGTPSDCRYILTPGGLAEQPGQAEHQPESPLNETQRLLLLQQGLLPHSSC
The following applies: at 0.1 µM.

The target in assay [10] is T1, Tyrosine-protein kinase receptor TYRO3 (Homo sapiens). Particulars: at 1 µM.
Assay [11] concerns the target Tyrosine-protein kinase Yes (Homo sapiens) (UniProt P07947). The following applies: at 0.1 µM.
Assay [12] has the same target. The following applies: at 1 µM.
Assay [13] has as its target T2, Tyrosine-protein kinase ZAP-70 (Homo sapiens) (UniProt P43403).
T2 sequence (whole entry): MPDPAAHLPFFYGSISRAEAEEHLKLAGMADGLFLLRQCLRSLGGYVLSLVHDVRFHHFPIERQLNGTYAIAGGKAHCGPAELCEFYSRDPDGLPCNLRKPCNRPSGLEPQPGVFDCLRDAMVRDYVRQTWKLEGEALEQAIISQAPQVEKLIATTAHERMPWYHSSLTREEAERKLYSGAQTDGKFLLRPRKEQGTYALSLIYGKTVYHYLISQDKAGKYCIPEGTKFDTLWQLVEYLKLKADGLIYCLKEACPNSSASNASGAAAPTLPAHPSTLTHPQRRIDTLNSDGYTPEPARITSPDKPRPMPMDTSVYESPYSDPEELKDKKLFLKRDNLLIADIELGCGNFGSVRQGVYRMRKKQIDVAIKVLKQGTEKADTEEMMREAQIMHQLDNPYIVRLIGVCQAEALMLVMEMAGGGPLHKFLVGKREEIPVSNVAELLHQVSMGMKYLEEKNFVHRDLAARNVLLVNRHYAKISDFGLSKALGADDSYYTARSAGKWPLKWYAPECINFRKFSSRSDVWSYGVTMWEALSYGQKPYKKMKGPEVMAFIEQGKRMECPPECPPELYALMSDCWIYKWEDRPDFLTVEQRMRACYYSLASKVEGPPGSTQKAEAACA
The following applies: at 0.1 µM.

Assay [14] deals with T2, Tyrosine-protein kinase ZAP-70 (Homo sapiens). The following applies: at 1 µM.
Assay [15] concerns the target Serine/threonine-protein kinase B-raf (Homo sapiens) (UniProt P15056). The following applies: at 0.1 µM.
Assay [16] has the same target. Particulars: at 1 µM.
Assay [17] relates to Serine/threonine-protein kinase B-raf (Homo sapiens), P15056 [V600E]. The following applies: at 0.1 µM.
Chain of Serine/threonine-protein kinase B-raf (Homo sapiens), P15056 [V600E] (P15056 whole entry V600E): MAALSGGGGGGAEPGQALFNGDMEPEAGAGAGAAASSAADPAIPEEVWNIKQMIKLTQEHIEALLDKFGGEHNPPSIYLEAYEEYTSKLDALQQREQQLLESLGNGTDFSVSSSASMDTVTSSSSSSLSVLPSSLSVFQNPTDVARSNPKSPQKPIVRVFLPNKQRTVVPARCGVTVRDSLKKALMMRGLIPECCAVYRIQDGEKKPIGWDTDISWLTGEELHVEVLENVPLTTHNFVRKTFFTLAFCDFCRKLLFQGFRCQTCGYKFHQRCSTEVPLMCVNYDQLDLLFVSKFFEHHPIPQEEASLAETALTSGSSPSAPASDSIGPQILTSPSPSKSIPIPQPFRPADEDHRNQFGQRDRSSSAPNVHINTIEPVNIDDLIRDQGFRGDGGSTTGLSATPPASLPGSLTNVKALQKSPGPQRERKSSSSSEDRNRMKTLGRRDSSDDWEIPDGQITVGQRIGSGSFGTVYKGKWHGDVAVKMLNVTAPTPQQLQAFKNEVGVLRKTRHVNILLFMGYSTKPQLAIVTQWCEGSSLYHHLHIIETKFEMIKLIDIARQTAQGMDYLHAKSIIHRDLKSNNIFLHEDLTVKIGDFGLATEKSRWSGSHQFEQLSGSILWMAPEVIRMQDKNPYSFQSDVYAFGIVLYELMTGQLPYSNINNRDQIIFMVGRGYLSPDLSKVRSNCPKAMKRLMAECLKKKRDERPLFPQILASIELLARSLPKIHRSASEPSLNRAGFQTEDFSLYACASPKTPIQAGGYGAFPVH
For assay [18] the test system is unchanged. The following applies: at 1 µM.
In assay [19] the target is RAF proto-oncogene serine/threonine-protein kinase (Homo sapiens) (UniProt P04049). Particulars: at 0.1 µM.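 Note: values are mean CRAF kinase inhibition from profiling of the GSK Published Kinase Inhibitor Set.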
Chain of RAF proto-oncogene serine/threonine-protein kinase (Homo sapiens) (P04049 whole entry): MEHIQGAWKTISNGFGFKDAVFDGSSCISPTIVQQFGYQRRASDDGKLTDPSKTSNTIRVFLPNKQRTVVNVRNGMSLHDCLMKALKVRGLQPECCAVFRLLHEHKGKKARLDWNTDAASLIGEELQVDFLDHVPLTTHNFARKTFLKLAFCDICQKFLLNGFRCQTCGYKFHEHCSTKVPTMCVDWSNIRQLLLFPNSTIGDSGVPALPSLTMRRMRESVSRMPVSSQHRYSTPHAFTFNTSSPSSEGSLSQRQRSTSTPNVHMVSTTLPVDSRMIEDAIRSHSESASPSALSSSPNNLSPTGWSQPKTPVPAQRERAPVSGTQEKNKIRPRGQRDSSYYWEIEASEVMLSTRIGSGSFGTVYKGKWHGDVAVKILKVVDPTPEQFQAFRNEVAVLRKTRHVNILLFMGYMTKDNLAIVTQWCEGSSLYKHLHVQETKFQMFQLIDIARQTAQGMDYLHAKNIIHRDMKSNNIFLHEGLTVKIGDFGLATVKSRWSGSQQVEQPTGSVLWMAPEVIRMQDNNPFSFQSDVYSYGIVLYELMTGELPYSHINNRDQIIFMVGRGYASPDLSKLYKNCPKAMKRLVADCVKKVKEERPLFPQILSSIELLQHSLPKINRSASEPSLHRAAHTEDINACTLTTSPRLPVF
For assay [20], the system named is T3, Receptor-type tyrosine-protein kinase FLT3 (Homo sapiens), P36888 [D835Y].
T3 sequence (whole entry): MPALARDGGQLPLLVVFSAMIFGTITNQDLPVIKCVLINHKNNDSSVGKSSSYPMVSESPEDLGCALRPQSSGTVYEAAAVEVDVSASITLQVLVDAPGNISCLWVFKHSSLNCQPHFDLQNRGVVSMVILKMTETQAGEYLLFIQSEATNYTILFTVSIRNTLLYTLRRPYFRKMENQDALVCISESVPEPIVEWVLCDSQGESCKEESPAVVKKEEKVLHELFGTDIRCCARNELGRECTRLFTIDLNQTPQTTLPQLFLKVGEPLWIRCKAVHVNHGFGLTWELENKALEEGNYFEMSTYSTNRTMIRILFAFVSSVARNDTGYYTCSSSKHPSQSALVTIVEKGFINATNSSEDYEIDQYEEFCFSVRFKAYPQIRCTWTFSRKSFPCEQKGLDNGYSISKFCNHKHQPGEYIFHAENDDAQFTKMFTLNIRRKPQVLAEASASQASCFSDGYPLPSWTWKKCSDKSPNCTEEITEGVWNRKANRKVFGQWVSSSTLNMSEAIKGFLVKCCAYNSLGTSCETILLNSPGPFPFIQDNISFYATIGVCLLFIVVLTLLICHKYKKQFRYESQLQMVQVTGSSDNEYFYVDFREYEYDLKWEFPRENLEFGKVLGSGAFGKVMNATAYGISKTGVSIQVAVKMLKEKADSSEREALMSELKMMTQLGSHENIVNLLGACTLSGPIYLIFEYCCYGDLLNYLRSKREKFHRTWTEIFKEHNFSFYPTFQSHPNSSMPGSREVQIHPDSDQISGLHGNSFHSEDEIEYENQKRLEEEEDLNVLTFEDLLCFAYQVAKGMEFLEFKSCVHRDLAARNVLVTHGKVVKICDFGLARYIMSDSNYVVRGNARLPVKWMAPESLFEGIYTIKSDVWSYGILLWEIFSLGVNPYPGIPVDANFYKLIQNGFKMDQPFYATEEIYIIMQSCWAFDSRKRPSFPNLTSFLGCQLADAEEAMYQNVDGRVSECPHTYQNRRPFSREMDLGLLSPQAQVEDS
The following applies: at 0.1 µM.

SMILES strings stand for the structures.

Our source for the inhibition values is ChEMBL document CHEMBL1961873, “Compounds: GSK PKIS; Assays: Nanosyn kinase panel” (2012).

A word on the inhibition: it is the change of the read-out against control, counted positive when it falls.

Chain of Serine/threonine-protein kinase B-raf (Homo sapiens) (P15056 whole entry): as the sequence (P15056 whole entry V600E) above, with E600V counted along it
Chain of Tyrosine-protein kinase Fgr (Homo sapiens) (P09769 2-529 limits assumed): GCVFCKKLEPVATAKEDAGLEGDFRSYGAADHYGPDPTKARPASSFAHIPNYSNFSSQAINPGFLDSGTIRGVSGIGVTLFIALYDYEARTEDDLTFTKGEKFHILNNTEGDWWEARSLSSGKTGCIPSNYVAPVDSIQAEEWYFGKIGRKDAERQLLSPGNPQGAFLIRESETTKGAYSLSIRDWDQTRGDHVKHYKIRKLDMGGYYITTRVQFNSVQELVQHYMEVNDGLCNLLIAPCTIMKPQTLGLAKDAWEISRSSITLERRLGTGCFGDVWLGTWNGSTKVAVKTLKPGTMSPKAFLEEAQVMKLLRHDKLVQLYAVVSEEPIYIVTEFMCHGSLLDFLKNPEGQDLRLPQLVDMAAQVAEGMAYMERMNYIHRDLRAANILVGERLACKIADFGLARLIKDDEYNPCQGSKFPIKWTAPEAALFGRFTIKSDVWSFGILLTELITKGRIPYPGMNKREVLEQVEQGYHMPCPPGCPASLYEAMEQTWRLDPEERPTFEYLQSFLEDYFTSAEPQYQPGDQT
Chain of Tyrosine-protein kinase Yes (Homo sapiens) (P07947 2-543 limits assumed): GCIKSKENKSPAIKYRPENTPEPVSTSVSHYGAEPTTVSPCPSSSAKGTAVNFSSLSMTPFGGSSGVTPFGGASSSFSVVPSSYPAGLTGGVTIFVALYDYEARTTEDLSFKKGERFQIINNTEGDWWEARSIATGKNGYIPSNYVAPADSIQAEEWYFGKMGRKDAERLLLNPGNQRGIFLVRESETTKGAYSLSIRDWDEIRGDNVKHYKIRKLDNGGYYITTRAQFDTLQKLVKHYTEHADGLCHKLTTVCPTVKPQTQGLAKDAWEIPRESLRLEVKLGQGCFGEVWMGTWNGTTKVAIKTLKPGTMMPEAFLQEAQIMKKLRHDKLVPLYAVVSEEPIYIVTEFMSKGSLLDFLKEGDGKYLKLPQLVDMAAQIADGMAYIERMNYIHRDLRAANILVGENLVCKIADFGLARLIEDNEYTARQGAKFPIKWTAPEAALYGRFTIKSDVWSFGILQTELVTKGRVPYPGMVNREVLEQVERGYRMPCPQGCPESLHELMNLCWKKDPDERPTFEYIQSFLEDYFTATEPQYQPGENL
Chain of Fibroblast growth factor receptor 4 (Homo sapiens) (P22455 22-802 limits assumed): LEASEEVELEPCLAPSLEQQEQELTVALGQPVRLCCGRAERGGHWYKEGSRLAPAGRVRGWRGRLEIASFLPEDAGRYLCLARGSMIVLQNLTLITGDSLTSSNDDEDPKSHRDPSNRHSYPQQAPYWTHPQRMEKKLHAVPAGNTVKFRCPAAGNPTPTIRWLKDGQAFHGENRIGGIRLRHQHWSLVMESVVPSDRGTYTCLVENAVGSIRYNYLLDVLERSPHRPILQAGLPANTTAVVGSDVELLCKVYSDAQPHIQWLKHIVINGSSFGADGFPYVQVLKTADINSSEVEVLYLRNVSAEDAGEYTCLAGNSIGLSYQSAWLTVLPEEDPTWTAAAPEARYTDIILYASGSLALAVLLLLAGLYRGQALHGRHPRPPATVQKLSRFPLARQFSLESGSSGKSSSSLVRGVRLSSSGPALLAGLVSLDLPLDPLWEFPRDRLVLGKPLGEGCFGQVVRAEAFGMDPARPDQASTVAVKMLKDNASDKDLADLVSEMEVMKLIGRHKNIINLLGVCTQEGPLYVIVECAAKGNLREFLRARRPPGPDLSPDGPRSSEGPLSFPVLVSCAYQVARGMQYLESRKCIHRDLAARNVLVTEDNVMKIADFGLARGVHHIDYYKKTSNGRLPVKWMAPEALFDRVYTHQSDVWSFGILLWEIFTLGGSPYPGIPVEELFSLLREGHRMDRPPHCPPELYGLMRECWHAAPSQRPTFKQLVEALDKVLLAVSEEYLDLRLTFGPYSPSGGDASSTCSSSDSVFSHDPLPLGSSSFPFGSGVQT

Turning to `CCOc1ccc2c(-c3ccnc(Nc4cccc(C(F)(F)F)c4)n3)cnn2n1`, the inhibition in assay [1] is -0.95%; in assay [2] it was 2.53%; in assay [3] it was 5.2%; in assay [4], -0.98%; in assay [5], 1.9%; in [6] it was -0.37%. Besides, the inhibition in assay [7] was determined as 5.14%; in assay [8] it was 0%; in assay [9] it was 0.79%; in assay [10] it was 2.7%; in assay [11] it was 0.08%; in assay [12], 3.08%. Further, the inhibition in assay [13] worked out at 0.89%; in [14], 2.78%; in assay [15], 3.46%; in assay [16], 1.64%; in assay [17], 3.04%; in assay [18], 0.8%. For the same molecule, the inhibition in assay [19] is -2.28%.
For `COc1cc(/C=N/Nc2ncnc3[nH]ncc23)ccc1O`, the inhibition was found to be 2.77% in [1]; 12.4% in [2]; 52.6% in assay [3]; 2.92% in assay [4]; 10.6% in [5]; 3.29% in assay [6]. The inhibition in assay [7] was 17.4%; in [20] it was 3.54%; in assay [8] it was 4.1%; in [9], 4.61%; in [10] it was 26.6%; in [11] it was 16.4%. Moreover, the inhibition in assay [12] stood at 58%; in assay [13], 0.75%; in assay [14] it was 7.51%; in [15], 5.39%; in assay [16] it was 8.88%; in [17], 4.62%. For the same molecule, the inhibition in assay [18] is 8.2%; in [19] it was 4.83%.
`CCCN1CCC(c2ccc(Nc3nc(Nc4cc(F)ccc4C(N)=O)c4cc[nH]c4n3)c(OC)c2)CC1`: the inhibition in assay [1] was found to be 12.4%; in [2] it was 6.28%; in assay [3] it was 7.49%; in assay [4], 0.21%; in [5], 0.37%; in assay [6] it was 4.46%. For the same molecule, the inhibition in assay [7] is 20.3%; in assay [20] it was 6.01%; in [8], -2.78%; in assay [9], 3.47%; in assay [10] it was 18.4%; in assay [11], 5.76%. For the same molecule, the inhibition in [12] stood at 19.3%; in [14], 29.3%; in assay [15], 9.61%; in assay [16], 37.6%; in [17] it was 10.1%; in [18], 37.4%. Moreover, the inhibition in assay [19] was determined as 7.25%.
As to `CCCN(CCS(C)(=O)=O)Cc1ccc(-c2ccc3ncnc(Nc4ccc(OCc5cccc(F)c5)c(Cl)c4)c3c2)o1`, the inhibition is 3.7% in assay [1]; 3.69% in assay [2]; 7.51% in [3]; -1% in assay [4]; 1.07% in [5]; 0.88% in [6]. In addition, the inhibition in [7] is 1.93%; in assay [20] it was 1.48%; in [8] it was -0.78%; in assay [9], 2.08%; in assay [10], 1.99%; in [11], 1.86%. The inhibition in assay [12] worked out at 8.75%; in assay [14], 1.73%; in [15] it was 3.07%; in [16], 3.72%; in assay [17] it was 3.15%; in assay [18] it was 3.85%. The inhibition in assay [19] was found to be 1.57%.
`FC(F)(F)c1cccc(-c2nn3ncccc3c2-c2ccnc(Nc3ccc4c(c3)OCCO4)n2)c1`: the inhibition in assay [1] was found to be 2.21%; in assay [2], 32.5%; in [3], 75.3%; in assay [4] it was 0.57%; in [5] it was 12%; in [6] it was 0.74%. Moreover, the inhibition in assay [20] was -3.8%; in [8] it was -3.08%; in [9], 4.46%; in [10], 22.9%; in assay [11] it was 32.1%; in assay [12] it was 82.8%. Moreover, the inhibition in [13] was determined as 2%; in assay [14] it was 3.05%; in assay [15] it was 2.88%; in assay [16] it was 6.42%; in assay [17], 1.76%; in [18], 7.02%. The inhibition in assay [19] was -1.62%.
Take `CNC(=O)c1cncc(/C=C/c2ccccc2Cl)c1`: the inhibition in [1] amounted to 1.93%; in [2], 5.13%; in assay [3], 9.91%; in assay [4] it was 0.53%; in assay [5], 2.73%; in assay [6], 1.25%. For the same molecule, the inhibition in assay [7] is -0.38%; in assay [20], 3.03%; in assay [8], 2.16%; in assay [9] it was 0.43%; in assay [10], 2.53%; in [11] it was 3.64%. Also, the inhibition is 7.95% in assay [12]; 1.79% in assay [13]; 1.12% in assay [14]; -0.63% in assay [15]; 0.08% in [16]; -0.33% in assay [17]. The inhibition in [18] is 0.71%; in assay [19], 0.74%.
For the molecule `COc1ccc(-c2oc3ncnc(N)c3c2-c2ccc(NC(=O)Nc3cc(C(F)(F)F)ccc3F)cc2)cc1`, the inhibition in assay [1] worked out at 48.5%; in assay [2], 17%; in assay [3], 61%; in [4] it was 47.8%; in assay [5] it was 96.7%; in assay [6], 22.1%. Further, the inhibition in assay [20] worked out at 12.7%; in assay [8], 0.14%; in [9], 8.25%; in assay [10], 49.4%; in assay [11], 15.7%; in assay [12], 80.1%. For the same molecule, the inhibition in assay [13] was 0.23%; in assay [14] it was 4.77%; in [15], 6.96%; in assay [16], 19.6%; in [17] it was 8.1%; in assay [18] it was 23.9%. Also, the inhibition in [19] amounted to 2.02%.
